Several values for one entry are separate records, joined by “and”; a condition that tells them apart may be missing. Equal values may be shown once. Activity calls are given as the source filed them. Calls come from the whole dose curve; as a rule, active = well fitted inhibition curve with a large enough effect; inconclusive = small, poorly fitted or top-dose-only effect; inactive = flat fitted curve, though single readings scatter.
Assay: Quantitative high throughput screen for delayed death inhibitors of the malarial parasite plastid, 96 hour incubation.
Conditions: P. falciparum luciferase growth
From the text: NIH Molecular Libraries Probe Production Network [MLPCN] NIH Chemical Genomics Center [NCGC] MLPCN Grant: R21 NS059500 Assay Provider: David Fidock and Eric Ekland, Columbia University The goal of this screen is to discover new antimalarial compounds that act by inhibiting the development of the apicoplast in the malarial parasite Plasmodium falciparum. The biochemical processes that make this organelle essential for erythrocytic stage parasites are not well understood. However, antibiotics, such as azithromycin and tetracycline, which target the apicoplast translational machinery, have a potent antimalarial effect. […] We have developed a cell-based assay that measures parasite growth based on the expression of an integrated copy of a firefly luciferase reporter. To detect small molecules that cause this 'delayed death' phenotype, erythrocytes infected with the luciferase-expressing parasites were incubated with compounds for either one or two generations, corresponding to 48 and 96 hours, respectively. Compounds that inhibit parasite growth in the second generation, but not the first, should be enriched in antimalarials that target the apicoplast. Growth inhibition is detected by a decrease in luciferase activity
Four microliters of culture medium (RPMI 1640 with 0.5% w/v Albumax (GIBCO), 24 mM sodium bicarbonate and 10 ug/mL gentamycin) were dispensed by a Multi-drop Combi into white solid 1536-well plates (Grenier) and 23 nL compound was added by a pin tool. Four microliters of infected erythrocytes (2% hematocrit, 0.1% parasitemia final concentration) in culture medium were dispensed and the plates incubated for 96 hours at 37 C in 5% CO2. Two microliters of luciferase detection reagent was added and luminescence was detected by a ViewLux (PerkinElmer) reader

SMILES	Potency
C[C@@H]1CN([C@@H](C)CO)C(=O)c2cc(NC(=O)Nc3ccccc3)ccc2O[C@@H](C)CCCCO[C@H]1CN(C)S(=O)(=O)c1ccccc1F	449 nM (active)
C[C@@H]1CN([C@@H](C)CO)C(=O)c2cc(NC(=O)Nc3ccccc3)ccc2O[C@@H](C)CCCCO[C@H]1CN(C)S(=O)(=O)c1ccc(C(F)(F)F)cc1	798 nM (active)
C=CCOC(=O)N(C)C[C@@H]1OCCCC[C@H](C)Oc2ccc(NC(=O)Nc3ccccc3)cc2C(=O)N([C@H](C)COC(=O)c2ccccc2)C[C@H]1C	504 nM (active)
C[C@@H]1CN([C@@H](C)COC(=O)c2ccccc2)C(=O)c2cc(NC(=O)Nc3ccccc3)ccc2O[C@@H](C)CCCCO[C@H]1CN(C)S(=O)(=O)c1ccc(F)cc1	44.9 nM (active)
C[C@@H]1CN(C)C(=O)c2cc(NC(=O)Nc3ccccc3)ccc2O[C@@H](C)CCCCO[C@@H]1CN(C)S(=O)(=O)c1ccc(F)cc1	1000 nM (active)
COCOC[C@H](C)N1C[C@@H](C)[C@H](CN(C)S(=O)(=O)c2ccc(F)cc2)OCCCC[C@H](C)Oc2ccc(NC(=O)Nc3ccccc3)cc2C1=O	8 nM (active)
C[C@@H]1CN([C@H](C)CO[Si](C)(C)C(C)(C)C)C(=O)c2cc(NC(=O)Nc3ccccc3)ccc2O[C@@H](C)CCCCO[C@H]1CN(C)S(=O)(=O)c1ccc(F)cc1	159 nM (active)
C[C@@H]1CN([C@@H](C)CO)C(=O)c2cc(NC(=O)Nc3ccccc3)ccc2O[C@@H](C)C/C=C/CO[C@H]1CN(C)S(=O)(=O)c1ccc(F)cc1	79.8 nM (active)
C[C@@H]1CN([C@@H](C)CO)C(=O)c2cc(NC(=O)Nc3ccccc3)ccc2O[C@@H](C)CCCCO[C@H]1CN(C)Cc1ccc(C(F)(F)F)cc1	711 nM (active)
C[C@@H]1CN([C@@H](C)COC(C)(C)C)C(=O)c2cc(NC(=O)Nc3ccccc3)ccc2O[C@@H](C)CCCCO[C@H]1CN(C)S(=O)(=O)c1ccc(F)cc1	0.8 nM (active)
C[C@@H]1CCCCO[C@@H](CN(C)Cc2ccc(F)cc2)[C@H](C)CN([C@@H](C)CO)C(=O)c2cc(NC(=O)Nc3ccccc3)ccc2O1	2830 nM (active)
C[C@@H]1CN([C@@H](C)CO)C(=O)c2cc(NC(=O)Nc3ccccc3)ccc2O[C@@H](C)CCCCO[C@H]1CN(C)C(=O)OC(C)(C)C	711 nM (active)
C[C@@H]1CN([C@@H](C)COC(=O)C(C)(C)C)C(=O)c2cc(NC(=O)Nc3ccccc3)ccc2O[C@@H](C)CCCCO[C@H]1CN(C)S(=O)(=O)c1ccc(F)cc1	5.7 nM (active)
C[C@@H]1CN([C@@H](C)CO)C(=O)c2cc(NC(=O)Nc3ccccc3)ccc2O[C@@H](C)CCCCO[C@H]1CN(C)S(=O)(=O)c1cccnc1	2830 nM (active)
COc1ccc(COC[C@H](C)N2C[C@@H](C)[C@H](CN(C)Cc3ccc(OC)cc3)OCCCC[C@H](C)Oc3ccc(NC(=O)Nc4ccccc4)cc3C2=O)cc1	449 nM (active)
C[C@@H]1CN([C@@H](C)COC(=O)c2ccccc2)C(=O)c2cc(NC(=O)Nc3ccccc3)ccc2O[C@@H](C)CCCCO[C@H]1CN(C)C(=O)OC(C)(C)C	356 nM (active)
COc1ccc(COCCN2C[C@@H](C)[C@H](CN(C)S(=O)(=O)c3ccc(F)cc3)OCCCC[C@H](C)Oc3ccc(NC(=O)Nc4ccccc4)cc3C2=O)cc1	71.1 nM (active)

SMILES	Potency
C[C@@H]1CN(CCO[Si](C)(C)C(C)(C)C)C(=O)c2cc(NC(=O)Nc3ccccc3)ccc2O[C@@H](C)CCCCO[C@H]1CN(C)S(=O)(=O)c1ccc(F)cc1	40 nM (active)
Cc1noc(C)c1NC(=O)Nc1ccc2c(c1)C(=O)N(C(C)C)C[C@@H](C)[C@H](CN(C)S(=O)(=O)c1ccc(F)cc1)OCCCC[C@H](C)O2	44.9 nM (active) and 1.42 µM (active)
C[C@@H]1CN([C@@H](C)CO)C(=O)c2cc(Nc3nc4ccccc4o3)ccc2O[C@@H](C)CCCCO[C@H]1CN(C)S(=O)(=O)c1ccc(F)cc1	1130 nM (active)
CC(C)NC(=O)Nc1ccc2c(c1)C(=O)N([C@@H](C)CO)C[C@@H](C)[C@H](CN(C)S(=O)(=O)c1ccc(F)cc1)OCCCC[C@H](C)O2	449 nM (active)
COCCOCOC[C@H](C)N1C[C@@H](C)[C@H](CN(C)S(=O)(=O)c2ccc(F)cc2)OCCCC[C@H](C)Oc2ccc(NC(=O)Nc3ccccc3)cc2C1=O	11.3 nM (active)
CC(C)N1C[C@@H](C)[C@H](CN(C)S(=O)(=O)c2ccc(F)cc2)OCCCC[C@H](C)Oc2ccc(NC(=O)Nc3ccccc3)cc2C1=O	17.9 nM (active)
C[C@@H]1CCCCO[C@H](CN(C)C(=O)Nc2ccc(F)cc2)[C@H](C)CN([C@@H](C)CO)C(=O)c2cc(NS(=O)(=O)c3ccccc3)ccc2O1	113 nM (active)
C=CCOC(=O)N(C)C[C@H]1OCCCC[C@H](C)Oc2ccc(NC(=O)Nc3ccccc3)cc2C(=O)N([C@@H](C)CO[Si](C)(C)C(C)(C)C)C[C@H]1C	126 nM (active)
C=CCOC(=O)N(C)C[C@@H]1OCCCC[C@H](C)Oc2ccc(NC(=O)Nc3ccccc3)cc2C(=O)N([C@@H](C)CO)C[C@H]1C	252 nM (active)
C[C@@H]1CN([C@@H](C)CO[Si](C)(C)C(C)(C)C)C(=O)c2cc(NC(=O)Nc3ccccc3)ccc2O[C@@H](C)CCCCO[C@H]1CN(C)S(=O)(=O)c1ccc(F)cc1	0.6 nM (active)
C[C@@H]1CN([C@@H](C)CO)C(=O)c2cc(NC(=O)Nc3ccccc3)ccc2O[C@@H](C)C/C=C\CO[C@H]1CN(C)S(=O)(=O)c1ccc(F)cc1	252 nM (active)
C[C@@H]1CN([C@@H](C)CO)C(=O)c2cc(NC(=O)Nc3ccccc3)ccc2O[C@@H](C)CCCCO[C@H]1CN(C)S(=O)(=O)c1cccc(F)c1	7.1 nM (active)
Cc1noc(C)c1NC(=O)Nc1ccc2c(c1)C(=O)N([C@@H](C)CO)C[C@@H](C)[C@H](CN(C)S(=O)(=O)c1ccc(F)cc1)OCCCC[C@H](C)O2	79.8 nM (active)
C[C@@H]1CN([C@@H](C)CO)C(=O)c2cc(N)ccc2O[C@@H](C)CCCCO[C@H]1CN(C)S(=O)(=O)c1ccc(F)cc1	63.4 nM (active)
C[C@@H]1CN([C@@H](C)CN=[N+]=[N-])C(=O)c2cc(NC(=O)Nc3ccccc3)ccc2O[C@@H](C)CCCCO[C@H]1CN(C)S(=O)(=O)c1ccc(F)cc1	3.6 nM (active)
C[C@@H]1CN(CCO)C(=O)c2cc(NC(=O)Nc3ccccc3)ccc2O[C@@H](C)CCCCO[C@H]1CN(C)S(=O)(=O)c1ccc(F)cc1	179 nM (active)
